# Measurements taken from PubChem BioAssay (NCATS).
# Inconclusive results are not listed. The source made the active and inactive calls. The call rests on the fitted dose curve; in most records, active means well fitted curve in the direction sought with a large enough effect; inconclusive means small, poorly fitted or top-dose-only effect, or another doubt; inactive means no such curve, though single readings can be large; an effect the other way counts as inactive or inconclusive.
# Biological target: Aldehyde dehydrogenase, mitochondrial (Homo sapiens) (UniProt P05091)
# Assay: qHTS for Inhibitors of the Aldehyde Dehydrogenase Family (ALDH2) Primary screen (AID 2061308);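 further: plate controls were vehicle for no effect and reference inhibitor for full effect; nearly all actives have a fitted effect of over 55% in size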
# Details: ALDH2 enzyme inhibition qHTS, 1536-well; series mostly up to 56 µM; activity change, negative = inhibition: at the top concentration
row,Structure (SMILES),"activity change, negative = inhibition"
1,COc1cccc(C2c3c(ncn(-c4ccncc4)c3=N)Oc3ccc4ccccc4c32)c1 (stereo unspecified),3.14% (inactive)
2,COc1cc(O)c(C(CC(=O)N2CCCCC2)c2ccc(C)cc2)c(OC)c1 (stereo unspecified),0.544% (inactive)
3,C=C1CCC[C@]2(C)C[C@]3(O)OC(=O)C(C)=C3C[C@@H]12,7.74% (inactive)
4,O=C1CC(c2ccccc2)CC2=C1C1(CCCCC1)N=C(Nc1nc3ccccc3o1)N2 (stereo unspecified),-16.6% (inactive)
5,O=C(NCc1ccccc1)Nc1nnc(-c2ccncc2)s1,9.84% (inactive)
6,Brc1ccc(-c2csc(N3CCCCC3)n2)cc1,-4.19% (inactive)

# Biological target: Retinaldehyde dehydrogenase 3 (Homo sapiens) (UniProt P47895)
# Assay: qHTS for Inhibitors of the Aldehyde Dehydrogenase Family (ALDH1A3) Primary screen (AID 2061315);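 further: plate controls were DMSO vehicle for no effect and reference inhibitor for full effect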
# Details: ALDH inhibition qHTS; series mostly up to 56 µM; activity change, negative = inhibition: at the top concentration
Structure (SMILES),"activity change, negative = inhibition",Potency
CCCn1c(C)nc2c(NCCN3CCCC3)nc(C)nc21,13.5% (inactive),
Cc1cc(-c2nc(Nc3ccc(F)c(F)c3)c3ccccc3n2)cc(C)n1,5.91% (inactive),
O=C1CCc2cc(S(=O)(=O)Nc3ccncc3)ccc2N1,12.3% (inactive),
O=C(Cc1nnc(-c2nc3ccccc3[nH]2)o1)Nc1cc(C(F)(F)F)ccc1Cl,4.13% (inactive),
COc1ccc2[nH]c(=O)c3c(c2c1)OC(C)(C)C=C3,-0.192% (inactive),
CN(Cc1cccs1)c1ncnc2ccc(-c3ccc4c(c3)OCO4)cc12,-4.63% (inactive),
Cc1nnc(-c2cnn(C)c2N)n1CCCn1cccc1,-12% (inactive),
CCCCCC1CCC(C(=O)Nc2ccc(S(=O)(=O)Nc3nccs3)cc2)CC1 (stereo unspecified),9.57% (inactive),
COc1cccc(CCN2C(=O)c3ccccc3NC2c2ccc(OC)c(COc3c(C)cc(NC(C)=O)cc3C)c2)c1 (stereo unspecified),-9.84% (inactive),
Cc1cccc(CNc2ncnc3ccc(-c4ccccc4Cl)cc23)c1,3.55% (inactive),
O=C1CCc2cc(S(=O)(=O)Nc3cccc(Br)c3)ccc2N1,-3.6% (inactive),
CC(C)(C)OC(=O)NCc1nnc(C(C(=O)OCc2ccccc2)c2ccccc2)s1 (stereo unspecified),5.96% (inactive),
O=C1CCCC2=C1C(c1[nH]ncc1Cl)NC(=NCCc1ccccc1)N2 (stereo unspecified),-1.46% (inactive),
O=S(=O)(c1ccc2c(c1)OCCO2)N1CCN(S(=O)(=O)c2ccc3c(c2)OCCO3)CC1,-6.18% (inactive),
Cc1nc(NC2CCCCC2)c2nc(-c3ccccc3)n(CCCN3CCCCC3C)c2n1 (stereo unspecified),8.46% (inactive),
O=C(Nc1ccc(O)c2ncccc12)c1ccccc1F,16.2% (inactive),
Cc1cc(C)nc(NC(=S)N2CCN(c3cc(Cl)cc(C(F)(F)F)c3)CC2)c1,,inactive
c1ccc(OCc2nnc3ccc(-c4ccccc4)nn23)cc1,4.15% (inactive),
Cn1nnnc1Sc1ncnc2scc(-c3ccc(C#N)cc3)c12,-5.38% (inactive),
C=CC1C(OC2OC(CO)C(O)C(O)C2O)OC=C2C(=O)N3C(C(=O)O)Cc4c([nH]c5ccccc45)C3CC21 (stereo unspecified),-16.2% [at 28 µM] (inactive),

Structure (SMILES),"activity change, negative = inhibition",Potency
N#Cc1nc(Nc2ccc(-c3ccccc3)cc2)nc(NC2CCCC2)n1,12.5% (inactive),
O=C1CCCC2CC(Nc3nc4ccccc4o3)CC(c3ccccc3)C12 (stereo unspecified),4.45% (inactive),
c1csc(CNc2ncnc3ccc(-c4ccc5c(c4)OCO5)cc23)c1,5.29% (inactive),
COc1cccc(C2=Nn3c(nnc3-c3ccc(OC)c(OC)c3)SC2)c1,-2.21% (inactive),
Clc1cccc(-c2ccc3ncnc(NCc4cccnc4)c3c2)c1,0.97% (inactive),
Cc1nc(NCc2ccccc2)c2nc(-c3ccccc3)n(CCN3CCOCC3)c2n1,-2.49% (inactive),
COCCNc1nc(C)nc2c1nc(-c1ccccc1)n2C1CCN(Cc2ccccc2)C1 (stereo unspecified),-1.77% (inactive),
Oc1cccc2cc(N3CCCC3)cnc12,-16% (inactive),
CC(=O)C1CCN(c2ncc(-c3ccc4c(c3)OCCCO4)s2)CC1,-1.99% (inactive),
Cc1ccc(NS(=O)(=O)c2ccccc2C(=O)Nc2nc(-c3ccccc3)cs2)cc1,-0.208% (inactive),
COc1cnc(-c2ccc(Cn3c(CC(C)(C)C(=O)O)c(SC(C)(C)C)c4cc(OC[C@@H]5Cc6ccccc6N5C(C)=O)ccc43)cc2)nc1,6.33% (inactive),
COc1cc(OC)cc(-c2nnc3n2N=C(c2ccc(OC)cc2OC)CS3)c1,0.762% (inactive),
Fc1cnc(-c2ccccc2C(F)F)nc1NCc1ccc(-n2ccnn2)cc1,-4.8% (inactive),
FC(F)(F)c1ccc(CSc2nc3ncc(Br)cc3[nH]2)cc1,-3.14% (inactive),
COc1cccc(C2c3c(ncn(-c4ccncc4)c3=N)Oc3ccc4ccccc4c32)c1 (stereo unspecified),0.766% (inactive),
COc1cc(O)c(C(CC(=O)N2CCCCC2)c2ccc(C)cc2)c(OC)c1 (stereo unspecified),22.6% (inactive),
C=C1CCC[C@]2(C)C[C@]3(O)OC(=O)C(C)=C3C[C@@H]12,-6.68% (inactive),
O=C1CC(c2ccccc2)CC2=C1C1(CCCCC1)N=C(Nc1nc3ccccc3o1)N2 (stereo unspecified),10.2% (inactive),
O=C(NCc1ccccc1)Nc1nnc(-c2ccncc2)s1,0.207% (inactive),
Brc1ccc(-c2csc(N3CCCCC3)n2)cc1,12.5% (inactive),
